Measured values: the supplement of paper PMC10498489
Out of some 2,300 compounds screened, about 330 (14%) showed activity.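 Rule for the calls: active = median modified Z-score above 1.96; inactive = 1.96 or below.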 A selection follows.

System: HepG2 Srxn1-GFP reporter cells (+30 nM CDDO-Me)
Assay: Srxn1-GFP intensity median modified Z-score relative to plate median; higher = stronger NRF2 / oxidative stress reporter activation, active = hit call of the paper
Conditions: 10 µM; exposure time: 24h
Method in brief: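 The per-plate modified Z-score of GFP intensity, taken as a median across replicates, is what each value represents. Three replicate plates of HepG2 Srxn1-GFP BAC reporter cells were exposed for 24 h to an NRF2 activator at 30 nM combined with compound at 10 μM (≤0.1% DMSO). Cytoplasmic GFP per cell was read from confocal images, excluding any with under 100 cells, and scaling used 1.4826 × median absolute deviation.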

SMILES	Srxn1-GFP intensity median modified Z-score
CON [euspeclibcmpd1358]	-0.128 (inactive)
O=C(O)c1ccccc1Nc1ccccc1 [euspeclibcmpd1737]	-0.16 (inactive)
CCCCCN(C)CCC(O)(P(=O)(O)O)P(=O)(O)O [euspeclibcmpd2308]	-0.118 (inactive)
COc1cc(O)c(C(C)=O)c(OC)c1 [euspeclibcmpd1575]	-0.474 (inactive)
CCCCCCCCCc1ccc(OCCOCCOCCOCCOCCOCCOCCOCCOCCO)cc1 [euspeclibcmpd736]	18.5 (active)
C/C(=C\CO)CC[C@H](C)CCC[C@H](C)CCCC(C)C [euspeclibcmpd1621]	-0.0936 (inactive)
Cn1c(=O)c2c(ncn2CC2OCCO2)n(C)c1=O [euspeclibcmpd483]	-0.13 (inactive)
Clc1cccc(Cn2cc(-c3cnn(Cc4cccc(Cl)c4)c3)cn2)c1	1.3 (inactive)
CN(C)CCOC(=O)COc1ccc(Cl)cc1 [euspeclibcmpd1131]	-0.393 (inactive)
CCCCc1c(O)n(-c2ccccc2)n(-c2ccccc2)c1=O [euspeclibcmpd235]	0.115 (inactive)
COc1c(O)cccc1O [euspeclibcmpd1665]	3.35 (active)
COc1c(-c2ccccc2)oc2cc(O)cc(O)c2c1=O [euspeclibcmpd2295]	-0.0938 (inactive)
C[C@@H]1CC2C3CC=C4CC(=O)C=C[C@]4(C)[C@@]3(F)[C@@H](O)C[C@]2(C)[C@@]1(O)C(=O)COP(=O)(O)O (stereo partly drawn) [euspeclibcmpd2420]	-0.794 (inactive)
COc1ccc2[nH]c3cc(Cl)ccc3c(=Nc3cc(CN4CCCC4)c(O)c(CN4CCCC4)c3)c2n1 [euspeclibcmpd1080]	9.12 (active)
O=C(NCCCCN1CCOCC1)c1ccc(F)cc1	0.352 (inactive)
O=C(O)C1[C@H]2C[C@H]3c4[nH]c5ccccc5c4CCN3C[C@@H]2CC[C@@H]1O (stereo partly drawn) [euspeclibcmpd1655]	-0.233 (inactive)
Cc1cc(O)c(C)c(O)c1C(=O)O [euspeclibcmpd2002]	-0.247 (inactive)
CC(C)CCCC(C)C1CCC2C3CC(=O)C4C[C@@H](O)CC[C@]4(C)C3CC[C@]12C (stereo partly drawn) [euspeclibcmpd2198]	-0.502 (inactive)
